# Data reported in PMC7862700, “An all-to-all approach to the identification of sequence-specific readers for epigenetic DNA modifications on cytosine”.
# Columns and labels:
# Assay in all cases: DAPPL (digital affinity profiling via proximity ligation, sequencing); 10 mM Tris-HCl pH 7.5, 50 mM NaCl, 1 mM DTT, 4% glycerol, room temperature, 30 min; GST-TFs on glutathione beads, 16-mer random dsDNA library, 0.1% formaldehyde crosslink after washing; high values mean tight binding
# FEV = biological target: T1, FEV (Homo sapiens, UniProt Q99581 1-238); conditions: protein: recombinant; tags: N-terminal GST; dsDNA, one strand shown
# T1 sequence: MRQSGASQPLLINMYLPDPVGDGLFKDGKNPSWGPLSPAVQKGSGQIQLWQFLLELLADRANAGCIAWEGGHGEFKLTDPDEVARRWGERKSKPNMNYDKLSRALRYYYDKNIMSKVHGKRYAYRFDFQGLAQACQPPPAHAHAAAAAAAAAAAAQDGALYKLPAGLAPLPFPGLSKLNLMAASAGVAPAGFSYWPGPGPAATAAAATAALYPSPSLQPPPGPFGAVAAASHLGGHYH
# Summary of the method: (§1)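 Beads coated with glutathione captured GST-fused human transcription factors that had been expressed in yeast, and the factors were then given DNA barcodes and pooled with a tag-only sample. The pools were incubated with 200 nmole of a random double-stranded 16-mer DNA library in Tris/NaCl/DTT/glycerol buffer for 30 min at room temperature, washed, crosslinked with 0.1% formaldehyde and proximity-ligated with BsaI/T4 ligase at 37 °C for 1 h. PCR amplification and Illumina NextSeq500 sequencing came last. Binding signal is each hexamer's read frequency for a factor divided by its frequency for the tag-only sample.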
# ETV5 = ETV5 (Homo sapiens, UniProt P41161 1-510); conditions: protein: recombinant; tags: N-terminal GST; dsDNA, one strand shown
# Sequence of ETV5 (P41161 whole entry): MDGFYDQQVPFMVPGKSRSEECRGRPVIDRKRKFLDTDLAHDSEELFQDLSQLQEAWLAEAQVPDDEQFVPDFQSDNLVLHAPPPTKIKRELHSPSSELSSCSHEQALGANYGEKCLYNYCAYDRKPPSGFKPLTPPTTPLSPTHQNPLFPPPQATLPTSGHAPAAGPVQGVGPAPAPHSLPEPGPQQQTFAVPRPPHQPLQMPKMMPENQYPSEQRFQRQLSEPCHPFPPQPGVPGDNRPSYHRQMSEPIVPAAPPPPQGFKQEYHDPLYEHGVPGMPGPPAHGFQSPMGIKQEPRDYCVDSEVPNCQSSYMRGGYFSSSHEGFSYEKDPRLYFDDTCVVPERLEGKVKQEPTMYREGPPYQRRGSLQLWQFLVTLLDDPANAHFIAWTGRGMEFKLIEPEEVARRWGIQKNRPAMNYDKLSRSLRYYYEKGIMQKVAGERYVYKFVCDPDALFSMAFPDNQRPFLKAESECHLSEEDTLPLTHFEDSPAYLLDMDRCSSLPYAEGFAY
# Summary of the method: as §1
# HSF1 = HSF1 (Homo sapiens, UniProt Q00613 1-529); conditions: protein: recombinant; tags: N-terminal GST; chain copies: 3; dsDNA, one strand shown
# Sequence of HSF1 (Q00613 whole entry): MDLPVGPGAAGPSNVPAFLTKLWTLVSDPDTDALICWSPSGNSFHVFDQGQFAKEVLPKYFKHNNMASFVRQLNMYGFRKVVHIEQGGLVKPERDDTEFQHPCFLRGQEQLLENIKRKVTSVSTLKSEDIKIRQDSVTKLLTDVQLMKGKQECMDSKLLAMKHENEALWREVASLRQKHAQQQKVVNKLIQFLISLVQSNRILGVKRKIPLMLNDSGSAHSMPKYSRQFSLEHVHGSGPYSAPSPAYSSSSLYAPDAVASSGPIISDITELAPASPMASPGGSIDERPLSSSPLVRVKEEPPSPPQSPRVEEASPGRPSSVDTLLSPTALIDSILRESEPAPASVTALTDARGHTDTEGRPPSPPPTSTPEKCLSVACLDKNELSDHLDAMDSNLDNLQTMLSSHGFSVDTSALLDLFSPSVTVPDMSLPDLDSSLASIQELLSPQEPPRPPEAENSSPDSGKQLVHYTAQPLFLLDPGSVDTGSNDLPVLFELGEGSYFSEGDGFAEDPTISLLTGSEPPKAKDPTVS
# Summary of the method: as §1
# SPIC = biological target: T2, SPIC (Homo sapiens, UniProt Q8N5J4 1-248); conditions: protein: recombinant; tags: N-terminal GST; dsDNA, one strand shown
# T2 sequence: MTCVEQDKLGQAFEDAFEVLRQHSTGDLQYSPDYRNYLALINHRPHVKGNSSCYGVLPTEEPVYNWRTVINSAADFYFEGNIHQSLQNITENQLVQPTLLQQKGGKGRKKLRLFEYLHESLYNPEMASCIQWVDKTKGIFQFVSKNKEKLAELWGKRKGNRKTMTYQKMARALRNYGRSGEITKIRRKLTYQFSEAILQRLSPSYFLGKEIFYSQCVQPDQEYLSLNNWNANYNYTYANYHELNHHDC
# Summary of the method: as §1
# ELF4 = ELF4 (Homo sapiens, UniProt Q99607 1-663); conditions: protein: recombinant; tags: N-terminal GST; dsDNA, one strand shown
# Sequence of ELF4 (Q99607 whole entry): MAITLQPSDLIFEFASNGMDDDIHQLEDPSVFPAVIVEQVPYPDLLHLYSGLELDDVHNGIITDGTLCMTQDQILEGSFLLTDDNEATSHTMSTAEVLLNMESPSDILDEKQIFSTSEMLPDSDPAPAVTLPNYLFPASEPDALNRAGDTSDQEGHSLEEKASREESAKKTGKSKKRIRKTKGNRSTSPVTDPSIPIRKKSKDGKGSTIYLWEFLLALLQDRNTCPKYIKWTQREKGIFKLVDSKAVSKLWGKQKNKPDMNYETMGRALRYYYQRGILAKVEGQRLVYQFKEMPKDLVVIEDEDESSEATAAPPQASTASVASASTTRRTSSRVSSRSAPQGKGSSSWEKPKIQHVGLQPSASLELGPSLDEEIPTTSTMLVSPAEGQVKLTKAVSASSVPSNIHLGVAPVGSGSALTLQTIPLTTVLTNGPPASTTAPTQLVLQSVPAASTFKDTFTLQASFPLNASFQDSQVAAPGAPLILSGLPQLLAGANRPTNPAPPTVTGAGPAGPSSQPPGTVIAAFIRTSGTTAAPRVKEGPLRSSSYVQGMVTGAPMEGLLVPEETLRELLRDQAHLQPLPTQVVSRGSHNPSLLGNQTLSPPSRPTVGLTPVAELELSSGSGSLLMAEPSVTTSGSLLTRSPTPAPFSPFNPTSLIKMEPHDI
# Summary of the method: as §1
# ELK4 = biological target: T3, ELK4 (Homo sapiens, UniProt P28324-2 1-405); conditions: protein: recombinant; tags: N-terminal GST; dsDNA, one strand shown
# T3 sequence: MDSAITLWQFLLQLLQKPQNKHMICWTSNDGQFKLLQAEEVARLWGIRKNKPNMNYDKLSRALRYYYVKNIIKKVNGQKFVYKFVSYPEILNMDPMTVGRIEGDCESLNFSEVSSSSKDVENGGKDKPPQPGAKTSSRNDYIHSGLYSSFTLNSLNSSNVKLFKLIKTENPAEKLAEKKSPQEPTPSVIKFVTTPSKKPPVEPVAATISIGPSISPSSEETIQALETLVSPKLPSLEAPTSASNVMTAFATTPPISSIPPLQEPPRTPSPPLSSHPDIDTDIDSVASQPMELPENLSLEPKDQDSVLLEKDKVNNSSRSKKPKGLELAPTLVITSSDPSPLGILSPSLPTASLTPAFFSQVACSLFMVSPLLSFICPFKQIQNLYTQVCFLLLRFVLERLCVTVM
# Summary of the method: as §1
# ETV2 = biological target: T4, ETV2 (Homo sapiens, UniProt O00321 1-342); conditions: protein: recombinant; tags: N-terminal GST; dsDNA, one strand shown
# T4 sequence: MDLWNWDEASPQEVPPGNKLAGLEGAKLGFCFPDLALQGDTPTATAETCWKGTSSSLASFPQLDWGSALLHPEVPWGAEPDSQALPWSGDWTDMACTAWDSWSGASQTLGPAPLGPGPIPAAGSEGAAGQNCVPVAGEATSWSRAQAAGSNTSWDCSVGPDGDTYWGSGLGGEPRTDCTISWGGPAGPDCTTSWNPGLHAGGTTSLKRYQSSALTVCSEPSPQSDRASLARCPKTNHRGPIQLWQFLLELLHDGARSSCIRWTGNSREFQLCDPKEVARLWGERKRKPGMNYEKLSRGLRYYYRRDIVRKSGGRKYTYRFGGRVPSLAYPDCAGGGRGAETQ
# Summary of the method: as §1
# ELF3 = biological target: T5, ELF3 (Homo sapiens, UniProt P78545 1-371); conditions: protein: recombinant; tags: N-terminal GST; dsDNA, one strand shown
# T5 sequence: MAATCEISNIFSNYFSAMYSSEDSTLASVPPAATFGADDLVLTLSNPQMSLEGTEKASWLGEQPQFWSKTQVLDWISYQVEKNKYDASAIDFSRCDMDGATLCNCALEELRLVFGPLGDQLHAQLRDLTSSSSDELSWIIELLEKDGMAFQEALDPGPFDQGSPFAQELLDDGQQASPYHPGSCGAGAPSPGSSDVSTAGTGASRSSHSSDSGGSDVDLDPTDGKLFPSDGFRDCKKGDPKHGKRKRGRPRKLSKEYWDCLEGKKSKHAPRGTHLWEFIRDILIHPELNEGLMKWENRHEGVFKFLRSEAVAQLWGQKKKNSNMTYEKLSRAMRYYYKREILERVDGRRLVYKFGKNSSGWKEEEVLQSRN
# Summary of the method: as §1
# CRX = CRX (Homo sapiens, UniProt O43186 1-299); conditions: protein: recombinant; tags: N-terminal GST; dsDNA, one strand shown
# Sequence of CRX (O43186 whole entry): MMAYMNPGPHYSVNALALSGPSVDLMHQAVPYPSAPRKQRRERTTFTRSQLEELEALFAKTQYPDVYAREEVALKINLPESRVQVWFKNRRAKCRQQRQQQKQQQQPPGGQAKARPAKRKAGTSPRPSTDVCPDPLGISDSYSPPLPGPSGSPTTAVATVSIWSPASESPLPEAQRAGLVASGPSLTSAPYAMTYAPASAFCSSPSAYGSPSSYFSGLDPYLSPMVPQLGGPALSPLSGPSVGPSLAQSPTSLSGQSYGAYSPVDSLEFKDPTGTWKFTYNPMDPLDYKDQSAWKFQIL
# Summary of the method: as §1
# ETV1 = ETV1 (Homo sapiens, UniProt P50549 1-477); conditions: protein: recombinant; tags: N-terminal GST; dsDNA, one strand shown
# Sequence of ETV1 (P50549 whole entry): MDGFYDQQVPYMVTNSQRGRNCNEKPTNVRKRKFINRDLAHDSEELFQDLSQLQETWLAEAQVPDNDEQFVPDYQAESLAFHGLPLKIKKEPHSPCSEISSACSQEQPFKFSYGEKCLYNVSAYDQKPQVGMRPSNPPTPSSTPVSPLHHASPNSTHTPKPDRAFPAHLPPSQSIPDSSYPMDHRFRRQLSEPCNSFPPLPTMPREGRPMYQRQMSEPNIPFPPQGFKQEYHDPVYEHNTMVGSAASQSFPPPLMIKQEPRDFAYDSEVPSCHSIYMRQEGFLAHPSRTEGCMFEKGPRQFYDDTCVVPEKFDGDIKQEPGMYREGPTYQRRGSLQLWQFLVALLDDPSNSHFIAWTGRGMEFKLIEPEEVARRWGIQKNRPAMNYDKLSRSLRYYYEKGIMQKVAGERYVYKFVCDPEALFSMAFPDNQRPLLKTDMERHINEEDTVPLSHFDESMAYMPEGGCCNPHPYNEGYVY
# Summary of the method: as §1
# ERF = biological target: T6, ERF (Homo sapiens, UniProt P50548 1-548); conditions: protein: recombinant; tags: N-terminal GST; dsDNA, one strand shown
# T6 sequence: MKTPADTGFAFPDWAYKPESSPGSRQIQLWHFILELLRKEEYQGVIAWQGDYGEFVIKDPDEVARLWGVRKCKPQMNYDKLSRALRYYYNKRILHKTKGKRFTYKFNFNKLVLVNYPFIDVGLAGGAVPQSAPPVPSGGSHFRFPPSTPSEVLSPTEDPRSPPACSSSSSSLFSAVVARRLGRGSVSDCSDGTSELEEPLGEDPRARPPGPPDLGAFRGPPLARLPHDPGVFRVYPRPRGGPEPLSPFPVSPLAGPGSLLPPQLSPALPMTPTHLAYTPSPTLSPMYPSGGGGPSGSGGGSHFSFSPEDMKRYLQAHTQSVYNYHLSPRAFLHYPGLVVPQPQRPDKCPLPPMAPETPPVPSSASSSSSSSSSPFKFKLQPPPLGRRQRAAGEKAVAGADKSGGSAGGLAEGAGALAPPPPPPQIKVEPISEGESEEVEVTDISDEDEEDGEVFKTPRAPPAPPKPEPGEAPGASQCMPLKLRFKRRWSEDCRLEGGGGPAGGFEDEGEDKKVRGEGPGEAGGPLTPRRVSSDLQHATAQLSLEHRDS
# Summary of the method: as §1
# ETV3L = biological target: T7, ETV3L (Homo sapiens, UniProt Q6ZN32 1-361); conditions: protein: recombinant; tags: N-terminal GST; dsDNA, one strand shown
# T7 sequence: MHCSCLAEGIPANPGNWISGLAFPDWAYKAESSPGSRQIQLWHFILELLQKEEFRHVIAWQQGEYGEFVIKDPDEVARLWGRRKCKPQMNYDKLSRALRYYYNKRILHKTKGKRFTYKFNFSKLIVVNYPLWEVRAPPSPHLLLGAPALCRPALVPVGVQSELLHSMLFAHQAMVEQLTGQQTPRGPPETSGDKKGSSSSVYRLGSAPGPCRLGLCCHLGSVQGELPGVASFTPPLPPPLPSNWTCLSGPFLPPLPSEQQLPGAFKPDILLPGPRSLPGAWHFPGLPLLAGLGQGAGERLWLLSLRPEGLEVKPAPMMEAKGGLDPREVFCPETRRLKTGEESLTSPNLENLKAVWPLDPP
# Summary of the method: as §1
# ETS2 = biological target: T8, ETS2 (Homo sapiens, UniProt P15036 1-469); conditions: protein: recombinant; tags: N-terminal GST; dsDNA, one strand shown
# T8 sequence: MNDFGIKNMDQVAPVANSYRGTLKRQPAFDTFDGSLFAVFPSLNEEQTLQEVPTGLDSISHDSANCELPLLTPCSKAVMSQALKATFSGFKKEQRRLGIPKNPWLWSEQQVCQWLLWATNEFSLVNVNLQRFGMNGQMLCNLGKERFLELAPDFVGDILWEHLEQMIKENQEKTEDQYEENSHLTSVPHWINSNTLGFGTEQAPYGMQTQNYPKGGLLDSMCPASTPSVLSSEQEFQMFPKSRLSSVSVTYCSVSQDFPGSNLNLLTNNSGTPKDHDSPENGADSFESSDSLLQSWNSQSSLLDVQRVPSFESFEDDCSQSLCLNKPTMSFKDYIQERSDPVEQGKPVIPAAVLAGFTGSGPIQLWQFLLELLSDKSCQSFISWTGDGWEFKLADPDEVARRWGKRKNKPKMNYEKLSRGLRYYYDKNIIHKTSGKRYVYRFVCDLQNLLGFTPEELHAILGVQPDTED
# Summary of the method: as §1
# SPDEF = biological target: T9, SPDEF (Homo sapiens, UniProt O95238 1-335); conditions: protein: recombinant; tags: N-terminal GST; dsDNA, one strand shown
# T9 sequence: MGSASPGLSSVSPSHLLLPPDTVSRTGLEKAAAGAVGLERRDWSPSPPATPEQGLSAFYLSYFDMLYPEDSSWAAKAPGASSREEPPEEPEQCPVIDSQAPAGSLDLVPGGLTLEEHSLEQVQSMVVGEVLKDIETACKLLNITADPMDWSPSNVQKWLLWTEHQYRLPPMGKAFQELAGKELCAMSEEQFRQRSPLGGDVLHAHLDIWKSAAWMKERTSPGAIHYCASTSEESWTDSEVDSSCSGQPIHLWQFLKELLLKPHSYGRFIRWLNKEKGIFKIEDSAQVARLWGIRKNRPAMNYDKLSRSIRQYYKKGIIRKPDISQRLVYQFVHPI
# Summary of the method: as §1
# ETV7 = biological target: T10, ETV7 (Homo sapiens, UniProt Q9Y603 1-341); conditions: protein: recombinant; tags: N-terminal GST; dsDNA, one strand shown
# T10 sequence: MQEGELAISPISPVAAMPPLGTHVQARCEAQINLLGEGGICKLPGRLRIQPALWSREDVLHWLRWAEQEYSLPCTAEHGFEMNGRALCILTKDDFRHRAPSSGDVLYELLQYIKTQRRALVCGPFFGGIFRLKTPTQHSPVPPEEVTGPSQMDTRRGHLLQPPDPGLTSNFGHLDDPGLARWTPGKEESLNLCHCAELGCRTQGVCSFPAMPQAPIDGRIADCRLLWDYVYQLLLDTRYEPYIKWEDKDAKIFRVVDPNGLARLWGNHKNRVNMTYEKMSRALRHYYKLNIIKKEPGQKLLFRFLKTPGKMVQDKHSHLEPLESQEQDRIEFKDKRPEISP
# Summary of the method: as §1
# ELF5 = biological target: T11, ELF5 (Homo sapiens, UniProt Q9UKW6-2 1-255); conditions: protein: recombinant; tags: N-terminal GST; dsDNA, one strand shown
# T11 sequence: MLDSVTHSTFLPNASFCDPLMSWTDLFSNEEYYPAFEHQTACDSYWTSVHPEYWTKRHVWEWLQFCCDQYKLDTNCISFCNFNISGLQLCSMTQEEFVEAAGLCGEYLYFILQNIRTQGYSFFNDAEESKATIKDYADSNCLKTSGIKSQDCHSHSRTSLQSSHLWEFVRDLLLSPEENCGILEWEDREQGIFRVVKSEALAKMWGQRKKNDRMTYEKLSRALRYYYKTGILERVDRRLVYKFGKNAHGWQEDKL
# Summary of the method: as §1
# ETV3 = biological target: T12, ETV3 (Homo sapiens, UniProt P41162-2 1-143); conditions: protein: recombinant; tags: N-terminal GST; dsDNA, one strand shown
# T12 sequence: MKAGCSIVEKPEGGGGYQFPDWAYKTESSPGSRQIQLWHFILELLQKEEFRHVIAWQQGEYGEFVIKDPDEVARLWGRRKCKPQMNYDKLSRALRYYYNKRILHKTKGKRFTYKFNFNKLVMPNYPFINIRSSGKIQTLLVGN
# Summary of the method: as §1
# ETV6 = ETV6 (Homo sapiens, UniProt P41212 1-452); conditions: protein: recombinant; tags: N-terminal GST; dsDNA, one strand shown
# Sequence of ETV6 (P41212 whole entry): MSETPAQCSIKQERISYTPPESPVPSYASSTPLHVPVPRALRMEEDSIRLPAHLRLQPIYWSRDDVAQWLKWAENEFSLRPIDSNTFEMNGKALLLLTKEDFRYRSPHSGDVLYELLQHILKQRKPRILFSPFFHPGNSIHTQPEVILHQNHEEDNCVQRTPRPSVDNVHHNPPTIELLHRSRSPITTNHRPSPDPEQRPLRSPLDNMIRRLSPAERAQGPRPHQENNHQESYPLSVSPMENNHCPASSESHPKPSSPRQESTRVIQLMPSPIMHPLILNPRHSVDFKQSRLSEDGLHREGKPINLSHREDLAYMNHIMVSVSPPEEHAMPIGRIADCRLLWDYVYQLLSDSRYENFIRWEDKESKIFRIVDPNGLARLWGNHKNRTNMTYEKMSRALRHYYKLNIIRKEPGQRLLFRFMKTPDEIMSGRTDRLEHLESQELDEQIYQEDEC
# Summary of the method: as §1
sequence,measurement,setting,value
AAAGTA,binding signal,FEV,"1.11 fold enrichment (6-mer frequency, TF over GST control)"
same,binding signal,ETV5,"1.09 fold enrichment (6-mer frequency, TF over GST control)"
same,binding signal,HSF1,"1.29 fold enrichment (6-mer frequency, TF over GST control)"
same,binding signal,SPIC,"1.04 fold enrichment (6-mer frequency, TF over GST control)"
same,binding signal,ELF4,"1.17 fold enrichment (6-mer frequency, TF over GST control)"
same,binding signal,ELK4,"1.13 fold enrichment (6-mer frequency, TF over GST control)"
same,binding signal,ETV2,"1.11 fold enrichment (6-mer frequency, TF over GST control)"
same,binding signal,ELF3,"1.11 fold enrichment (6-mer frequency, TF over GST control)"
same,binding signal,CRX,"1.35 fold enrichment (6-mer frequency, TF over GST control)"
same,binding signal,ETV1,"1.18 fold enrichment (6-mer frequency, TF over GST control)"
same,binding signal,ERF,"1.11 fold enrichment (6-mer frequency, TF over GST control)"
same,binding signal,ETV3L,"1.18 fold enrichment (6-mer frequency, TF over GST control)"
same,binding signal,ETS2,"1.17 fold enrichment (6-mer frequency, TF over GST control)"
same,binding signal,SPDEF,"1.13 fold enrichment (6-mer frequency, TF over GST control)"
same,binding signal,ETV7,"1.21 fold enrichment (6-mer frequency, TF over GST control)"
same,binding signal,ELF5,"1.18 fold enrichment (6-mer frequency, TF over GST control)"
same,binding signal,ETV3,"1.14 fold enrichment (6-mer frequency, TF over GST control)"
same,binding signal,ETV6,"1.15 fold enrichment (6-mer frequency, TF over GST control)"
